Data taken from the supplement of paper PMC10849652.
About 8,800 targets were measured; listed, in parts, are those with a hit and a random draw of the rest. About 0.5% of all pairs of compound and target were hits. Unmarked numbers belong to inactive results.

How the values were obtained:
Assay in all cases: log2 fold change, soluble protein after heating vs DMSO (PISA); higher = thermal stabilisation; K562 lysate, 10 uM; active = over 0.2 and 3.5 SD of the protein, either way, in both replicates (recomputed)
vemurafenib = compound: CCCS(=O)(=O)Nc1ccc(F)c(C(=O)c2c[nH]c3ncc(-c4ccc(Cl)cc4)cc23)c1F [vemurafenib]
Procedure, shortened: (§1)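 Quantification was by TMTpro 16plex LC-MS/MS with equalised channel sums, applied to the supernatant after 21,000xg for 90 min. Samples were crude K562 extract at 1 mg/mL protein in PBS pH 7.4 with 1 mM MgCl2, treated with 10 μM compound for 30 min, heated for 3 min across 48°C-58°C, pooled and brought to 0.5% NP-40 at 4°C. Values are log-two fold changes in thermal stability relative to solvent controls, from duplicates.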

[1] = compound: CCCS(=O)(=O)Nc1ccc(F)c(C(=O)c2c[nH]c3ncc(Cl)cc23)c1F
Procedure, shortened: as §1

barasertib = compound: CCN(CCCOc1ccc2c(Nc3cc(CC(=O)Nc4cccc(F)c4)[nH]n3)ncnc2c1)CCOP(=O)(O)O [barasertib]
Procedure, shortened: as §1

[2] = compound: CC[C@@H]1C(=O)N(C)c2cnc(Nc3ccc(C(=O)NC4CCN(C)CC4)cc3OC)nc2N1C1CCCC1
Procedure, shortened: as §1

volasertib = compound: CC[C@@H]1C(=O)N(C)c2cnc(Nc3ccc(C(=O)N[C@H]4CC[C@H](N5CCN(CC6CC6)CC5)CC4)cc3OC)nc2N1C(C)C [volasertib]
Procedure, shortened: as §1

[3] = compound: CCn1c(C(=O)N(C2CC2)C2CC2)cc2c3c(ncn3C)c(Nc3cc(C)n(C)n3)nc21
Procedure, shortened: as §1

[4] = compound: CCn1cc(-c2ccnc3[nH]c(-c4cccc(CN(C)C)c4)cc23)c(-c2ccc(NC(=O)N(C)C)cc2)n1
Procedure, shortened: as §1

[5] = compound: CN1CCC(CNc2ccc3ncc(-c4cccc(OC(F)(F)F)c4)n3n2)CC1
Procedure, shortened: as §1

saracatinib = compound: CN1CCN(CCOc2cc(OC3CCOCC3)c3c(Nc4c(Cl)ccc5c4OCO5)ncnc3c2)CC1 [saracatinib]
Procedure, shortened: as §1

sotrastaurin = compound: CN1CCN(c2nc(C3=C(c4c[nH]c5ccccc45)C(=O)NC3=O)c3ccccc3n2)CC1 [sotrastaurin]
Procedure, shortened: as §1

UniProt Q9BQE3, sequence (Q9BQE3 whole entry, looked up): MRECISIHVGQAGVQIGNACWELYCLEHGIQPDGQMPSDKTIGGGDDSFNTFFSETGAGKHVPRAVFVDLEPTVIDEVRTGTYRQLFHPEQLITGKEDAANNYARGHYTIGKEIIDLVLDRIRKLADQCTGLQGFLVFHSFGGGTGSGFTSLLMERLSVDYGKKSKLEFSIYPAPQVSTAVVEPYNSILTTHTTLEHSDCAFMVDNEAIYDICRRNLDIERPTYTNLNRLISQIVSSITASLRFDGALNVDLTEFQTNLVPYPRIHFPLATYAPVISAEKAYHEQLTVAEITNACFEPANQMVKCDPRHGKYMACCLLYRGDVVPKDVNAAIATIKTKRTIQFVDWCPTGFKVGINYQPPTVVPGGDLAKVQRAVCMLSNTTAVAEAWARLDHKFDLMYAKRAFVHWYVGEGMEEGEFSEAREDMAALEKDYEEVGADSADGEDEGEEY
UniProt Q6NXR4, sequence (Q6NXR4 whole entry, looked up): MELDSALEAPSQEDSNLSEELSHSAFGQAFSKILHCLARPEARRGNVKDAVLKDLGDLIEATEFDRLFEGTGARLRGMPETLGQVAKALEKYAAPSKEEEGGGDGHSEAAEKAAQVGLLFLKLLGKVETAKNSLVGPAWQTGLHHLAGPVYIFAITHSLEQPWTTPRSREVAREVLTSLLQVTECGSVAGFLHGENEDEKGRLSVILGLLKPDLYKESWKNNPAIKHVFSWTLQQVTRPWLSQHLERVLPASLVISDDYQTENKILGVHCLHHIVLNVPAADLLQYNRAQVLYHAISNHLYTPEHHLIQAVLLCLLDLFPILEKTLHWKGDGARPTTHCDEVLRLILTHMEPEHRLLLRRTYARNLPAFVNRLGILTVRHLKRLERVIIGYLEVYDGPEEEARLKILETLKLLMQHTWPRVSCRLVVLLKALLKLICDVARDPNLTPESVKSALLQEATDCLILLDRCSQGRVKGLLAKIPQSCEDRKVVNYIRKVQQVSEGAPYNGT
UniProt O95801, sequence (O95801 whole entry, looked up): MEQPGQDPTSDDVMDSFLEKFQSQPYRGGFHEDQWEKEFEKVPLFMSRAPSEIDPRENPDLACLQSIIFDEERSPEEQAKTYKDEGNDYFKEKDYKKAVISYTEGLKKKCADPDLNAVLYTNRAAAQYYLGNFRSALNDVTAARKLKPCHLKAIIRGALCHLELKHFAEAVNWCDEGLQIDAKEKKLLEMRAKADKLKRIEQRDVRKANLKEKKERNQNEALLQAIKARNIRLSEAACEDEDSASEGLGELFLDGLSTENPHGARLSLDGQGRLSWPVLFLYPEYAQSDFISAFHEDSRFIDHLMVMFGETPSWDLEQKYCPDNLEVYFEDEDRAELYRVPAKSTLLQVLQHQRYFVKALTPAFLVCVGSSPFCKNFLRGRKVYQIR
UniProt Q8IWV7, sequence (Q8IWV7 whole entry, looked up): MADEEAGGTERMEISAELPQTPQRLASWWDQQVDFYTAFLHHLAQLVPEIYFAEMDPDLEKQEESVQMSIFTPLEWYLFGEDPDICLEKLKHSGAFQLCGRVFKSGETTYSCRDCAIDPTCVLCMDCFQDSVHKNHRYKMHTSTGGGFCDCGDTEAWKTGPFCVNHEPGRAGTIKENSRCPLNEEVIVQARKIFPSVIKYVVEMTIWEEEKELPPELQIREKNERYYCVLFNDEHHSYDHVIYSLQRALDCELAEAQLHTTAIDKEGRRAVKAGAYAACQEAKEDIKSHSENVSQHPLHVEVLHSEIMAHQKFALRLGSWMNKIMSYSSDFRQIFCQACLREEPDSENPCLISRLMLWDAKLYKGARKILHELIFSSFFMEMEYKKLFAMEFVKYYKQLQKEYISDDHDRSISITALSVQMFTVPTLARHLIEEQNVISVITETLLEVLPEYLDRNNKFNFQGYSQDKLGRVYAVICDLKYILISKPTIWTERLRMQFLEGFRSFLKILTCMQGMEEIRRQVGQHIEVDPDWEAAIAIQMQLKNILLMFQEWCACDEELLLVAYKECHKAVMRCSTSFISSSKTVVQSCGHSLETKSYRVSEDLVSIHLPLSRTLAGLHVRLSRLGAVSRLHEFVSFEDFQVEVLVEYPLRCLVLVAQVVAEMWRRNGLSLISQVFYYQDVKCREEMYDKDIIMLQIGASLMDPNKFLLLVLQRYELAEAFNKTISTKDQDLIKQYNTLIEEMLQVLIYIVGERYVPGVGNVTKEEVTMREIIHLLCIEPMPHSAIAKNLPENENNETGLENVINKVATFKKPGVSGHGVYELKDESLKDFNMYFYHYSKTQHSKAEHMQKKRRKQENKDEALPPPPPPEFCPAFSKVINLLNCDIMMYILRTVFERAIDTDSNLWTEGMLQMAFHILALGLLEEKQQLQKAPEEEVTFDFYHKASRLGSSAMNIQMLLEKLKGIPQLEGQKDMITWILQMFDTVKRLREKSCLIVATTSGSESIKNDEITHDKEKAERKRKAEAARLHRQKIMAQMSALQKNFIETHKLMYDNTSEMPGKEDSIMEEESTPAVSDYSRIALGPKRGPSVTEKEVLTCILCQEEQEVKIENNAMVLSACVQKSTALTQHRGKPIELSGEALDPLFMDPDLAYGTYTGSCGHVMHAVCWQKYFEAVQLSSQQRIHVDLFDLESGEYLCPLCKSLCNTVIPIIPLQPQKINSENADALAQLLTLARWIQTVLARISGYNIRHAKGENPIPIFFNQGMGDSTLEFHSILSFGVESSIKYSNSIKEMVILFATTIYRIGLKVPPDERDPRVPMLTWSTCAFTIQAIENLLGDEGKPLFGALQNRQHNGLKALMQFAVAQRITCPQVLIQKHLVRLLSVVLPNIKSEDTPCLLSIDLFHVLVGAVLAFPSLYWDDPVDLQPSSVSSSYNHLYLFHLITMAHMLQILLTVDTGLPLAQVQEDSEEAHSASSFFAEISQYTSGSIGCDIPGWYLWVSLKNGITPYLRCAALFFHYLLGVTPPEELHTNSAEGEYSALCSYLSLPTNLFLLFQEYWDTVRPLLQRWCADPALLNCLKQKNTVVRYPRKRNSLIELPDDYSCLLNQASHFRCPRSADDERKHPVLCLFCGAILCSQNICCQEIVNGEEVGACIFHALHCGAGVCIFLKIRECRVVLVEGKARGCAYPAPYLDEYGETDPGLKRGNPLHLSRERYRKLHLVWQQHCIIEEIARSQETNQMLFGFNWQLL
UniProt Q9Y5L0, sequence (Q9Y5L0 whole entry, looked up): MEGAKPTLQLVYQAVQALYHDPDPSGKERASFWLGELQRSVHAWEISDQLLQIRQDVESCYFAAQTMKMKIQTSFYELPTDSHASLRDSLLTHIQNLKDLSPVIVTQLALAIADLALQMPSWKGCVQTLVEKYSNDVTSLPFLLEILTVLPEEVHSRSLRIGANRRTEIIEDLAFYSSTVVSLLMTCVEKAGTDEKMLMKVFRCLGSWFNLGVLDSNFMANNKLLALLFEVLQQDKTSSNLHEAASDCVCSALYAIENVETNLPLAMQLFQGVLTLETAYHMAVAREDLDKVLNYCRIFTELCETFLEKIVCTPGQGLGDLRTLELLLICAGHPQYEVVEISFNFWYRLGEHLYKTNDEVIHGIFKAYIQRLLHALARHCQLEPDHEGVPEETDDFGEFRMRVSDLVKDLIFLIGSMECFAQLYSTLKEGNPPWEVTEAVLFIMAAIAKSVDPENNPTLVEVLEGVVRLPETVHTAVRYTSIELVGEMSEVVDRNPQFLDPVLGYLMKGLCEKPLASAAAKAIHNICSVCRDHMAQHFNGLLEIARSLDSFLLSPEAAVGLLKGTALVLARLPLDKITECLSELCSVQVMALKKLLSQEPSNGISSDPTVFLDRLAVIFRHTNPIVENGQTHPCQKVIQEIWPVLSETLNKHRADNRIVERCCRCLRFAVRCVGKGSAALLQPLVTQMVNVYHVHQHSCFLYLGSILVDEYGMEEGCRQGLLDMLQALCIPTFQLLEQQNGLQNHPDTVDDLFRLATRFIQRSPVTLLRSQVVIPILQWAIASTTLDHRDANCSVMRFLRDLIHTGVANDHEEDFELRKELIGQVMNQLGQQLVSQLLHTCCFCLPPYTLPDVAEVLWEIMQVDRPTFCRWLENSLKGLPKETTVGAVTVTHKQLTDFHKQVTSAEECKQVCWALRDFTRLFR
UniProt Q96F44, sequence (Q96F44 whole entry, looked up): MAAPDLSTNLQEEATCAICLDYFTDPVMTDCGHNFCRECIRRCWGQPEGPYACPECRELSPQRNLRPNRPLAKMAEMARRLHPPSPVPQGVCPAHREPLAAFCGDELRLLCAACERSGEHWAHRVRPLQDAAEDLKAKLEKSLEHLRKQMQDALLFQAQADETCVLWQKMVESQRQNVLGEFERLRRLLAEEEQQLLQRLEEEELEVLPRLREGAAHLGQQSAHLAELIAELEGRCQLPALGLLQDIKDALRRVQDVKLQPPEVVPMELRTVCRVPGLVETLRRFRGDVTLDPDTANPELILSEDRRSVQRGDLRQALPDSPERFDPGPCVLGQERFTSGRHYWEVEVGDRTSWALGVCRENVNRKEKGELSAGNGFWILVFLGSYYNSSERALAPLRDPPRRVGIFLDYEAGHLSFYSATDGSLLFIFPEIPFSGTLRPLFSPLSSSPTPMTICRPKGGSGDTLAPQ
UniProt Q12800, sequence (Q12800 whole entry, looked up): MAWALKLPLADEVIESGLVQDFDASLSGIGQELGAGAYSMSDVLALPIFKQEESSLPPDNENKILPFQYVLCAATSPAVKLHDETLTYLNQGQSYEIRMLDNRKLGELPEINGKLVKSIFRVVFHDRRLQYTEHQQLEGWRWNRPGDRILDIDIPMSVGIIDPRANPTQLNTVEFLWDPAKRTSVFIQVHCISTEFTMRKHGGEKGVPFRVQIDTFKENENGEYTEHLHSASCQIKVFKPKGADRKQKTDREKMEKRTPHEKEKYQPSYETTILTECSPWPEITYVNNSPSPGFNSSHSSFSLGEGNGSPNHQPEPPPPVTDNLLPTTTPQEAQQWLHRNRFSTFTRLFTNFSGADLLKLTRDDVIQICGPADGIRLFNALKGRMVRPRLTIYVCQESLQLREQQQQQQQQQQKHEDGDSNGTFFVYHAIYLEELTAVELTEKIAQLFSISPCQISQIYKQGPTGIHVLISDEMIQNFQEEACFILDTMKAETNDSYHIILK

Target	log2 fold change (vemurafenib)	log2 fold change [1]	log2 fold change (barasertib)	log2 fold change [2]	log2 fold change (volasertib)	log2 fold change [3]	log2 fold change [4]	log2 fold change [5]	log2 fold change (saracatinib)	log2 fold change (sotrastaurin)
TGFBRAP1 (UniProt Q8WUH2)	-0.031	0.02	0.031	-0.069	-0.062	0.049	0	-0.075	0.005	-0.001
TRA2A (UniProt Q13595)	-0.197	-0.033	-0.194	-0.037	-0.052	0.073	-0.023	0.07	0.074	0
UBXN6 (UniProt Q9BZV1)	0.046	-0.192	-0.007	-0.025	-0.075	-0.001	0.008	-0.015	-0.03	0.025
TPST2 (UniProt O60704)	0.053	0.009	0.097	0.075	-0.024	-0.011	-0.851 (active)	0.188	0.011	0.065
TCP11L1 (UniProt Q9NUJ3)	-0.078	0.014	0.038	0.045	-0.054	0.009	-0.244	0.097	-0.007	0.009
TPM3 isoform 2 (UniProt P06753)	-0.052	-0.024	-0.016	-0.07	0.007	0.026	0.196	-0.179	-0.009	0.025
TBC1D20 isoform 3 (UniProt Q96BZ9)	-0.088	-0.069	0.438 (active)	0.043	0.008	0.059	0.046	-0.033	-0.038	-0.096
TRIM25 (UniProt Q14258)	0.017	0.012	0.001	-0.024	-0.006	-0.007	0.029	-0.035	-0.002	-0.05
TRIM11 (UniProt Q96F44)	-0.049	-0.018	-0.034	-0.001	-0.043	0.022	0.024	0.009	0.024	-0.009
TFCP2 (UniProt Q12800)	0.023	0.049	0.007	-0.064	-0.064	0.045	-0.042	-0.083	0.022	-0.006
TUBA3C (UniProt P0DPH7)	0.037	0.021	-0.011	-0.041	-0.026	0.012	-0.062	-0.013	0.013	0.048
TPM4 (UniProt P67936)	-0.025	0.009	0.047	0.125	0.055	0.018	0.037	-0.007	0.002	0.013
TUBA4A (UniProt P68366)	0.003	-0.045	0.028	-0.023	-0.056	0.033	-0.05	0.003	-0.036	-0.039
TTL (UniProt Q8NG68)	-0.066	0.053	0	-0.231	-0.116	0.021	0.009	-0.044	-0.068	0.078
TMEM164 (UniProt Q5U3C3)	0.179	0.108	0.039	0.176	0.08	-0.186	-0.827 (active)	0.262	0.062	-0.084
UBE3B (UniProt Q7Z3V4)	0.102	-0.052	0.175	0.016	-0.044	0.029	-0.099	-0.132	-0.069	0.055
TTI2 (UniProt Q6NXR4)	-0.009	0	0.005	-0.022	-0.048	-0.004	0	0.035	0.037	0.031
TIAL1 isoform 2 (UniProt Q01085)	-0.009	0.014	-0.023	0.072	0.005	0.002	-0.076	0.056	-0.02	-0.017
TNPO3 (UniProt Q9Y5L0)	0.024	0.003	0.019	0.009	-0.008	0.008	0.005	0.023	-0.001	-0.004
UBE2D1 (UniProt P51668)	-0.013	0.022	0.014	0.012	-0.046	0.089	0.007	-0.025	0.043	-0.021
UBR1 (UniProt Q8IWV7)	-0.018	0.025	0.054	-0.032	-0.07	0.03	-0.046	-0.038	0.019	0.004
TTI1 (UniProt O43156)	0.006	-0.012	0.055	-0.093	-0.026	0.006	-0.074	0.019	-0.003	0.006
TUBA1C (UniProt Q9BQE3)	0.036	0.026	0.013	0.009	-0.059	-0.029	-0.082	0.022	0.054	0.044
TUBE1 (UniProt Q9UJT0)	0.036	0.012	0.03	0.112	-0.005	0.028	0.257	-0.082	0.089	0.043
TLK1 isoform 2 (UniProt Q9UKI8)	0.001	-0.003	0.06	-0.048	-0.078	0.01	-0.092	0.072	0.014	0.393 (active)
TRAPPC12 (UniProt Q8WVT3)	0.039	-0.001	-0.007	0.047	-0.083	-0.03	-0.027	-0.009	0.028	-0.003
TUBGCP2 isoform 4 (UniProt Q9BSJ2)	0.02	0.01	0.027	0.001	-0.049	0.021	0.078	-0.064	-0.035	0
TSPAN13 (UniProt O95857)	-0.032	-0.03	-0.033	0.177	0.032	0.046	0.114	0.059	0.134	-0.154
TUBB3 (UniProt Q13509)	-0.004	0.018	-0.042	-0.019	-0.046	0.027	-0.002	0.012	0.015	0.027
TTC4 (UniProt O95801)	0.004	0.05	-0.004	0.008	-0.024	0.007	-0.089	-0.027	0.033	0.005
